# Hits are enriched below; roughly 7.5% of the tested compounds scored in any of these assays.
# B2AR arrestin – beta2AR (human) beta-arrestin recruitment activity; beta-arrestin recruitment to beta2AR, cell-based reporter; AID 492947; hit rate 0.02% among 330,000; Potency, µM (highest dose often 46.1 µM), for the others: top-dose activation, actives largely listed as activators; P07550;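 note: potency is the fitted concentration of half-maximal effect; 0% = DMSO controls and full agonism = EC100 isoproterenol or metaproterenol; nearly all actives have a fitted effect of over 65% in size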
# ELG1 repair inh – ELG1-dependent DNA repair inhibition; HEK293T ELG1-luciferase reporter, luminescence, 16 h; DNA damage induced by 5-fluorouridine; Potency, µM (top dose mostly 46.1 µM), for the others: top-dose activity change, negative = inhibition, actives largely listed as inhibitors; hit rate 2.3% among 330,000; AID 504467; note: potency is the fitted concentration of half-maximal effect; nearly all actives have a fitted effect of over 55% in size
#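 Quantitative HTS, concentration-response format. 2,000 cells/well co-treated with 5-fluorouridine and compound, 16 hr in 5% CO2 at 37 °C; ONE-Glo luminescence read after 30 min.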
# Gal4-VP16 FLuc – counter-screen for ROR gamma inhibitors: Gal4-VP16 reporter; Drosophila S2 Gal4-VP16 UAS-luciferase, luminescence, 20 h; Potency, µM (series often up to 53.6 µM), inactives show top-dose activity, negative = inhibition, usual class: inhibitors; hit rate 3.5% among 310,000; AID 2546;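 note: Gal4-VP16 expression switched on by copper sulfate through the metallothionein promoter; potency is the fitted concentration of half-maximal effect; nearly all actives have a fitted effect of over 50% in size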
# RORg inh – ROR gamma (mouse) transcription inhibition | P51450 | AID 2551 | hit rate 5.4% among 310,000 | Drosophila S2 Gal4-RORgamma UAS-luciferase reporter, 20 h | Potency, µM (doses to about 53.6 µM), for the others: at the top dose activity change, negative = inhibition, hits mostly inhibitors; note: potency is the fitted concentration of half-maximal effect; nearly all actives have a fitted effect of over 60% in size
# Target sequence (P51450 whole entry, looked up, the tested form may be a part): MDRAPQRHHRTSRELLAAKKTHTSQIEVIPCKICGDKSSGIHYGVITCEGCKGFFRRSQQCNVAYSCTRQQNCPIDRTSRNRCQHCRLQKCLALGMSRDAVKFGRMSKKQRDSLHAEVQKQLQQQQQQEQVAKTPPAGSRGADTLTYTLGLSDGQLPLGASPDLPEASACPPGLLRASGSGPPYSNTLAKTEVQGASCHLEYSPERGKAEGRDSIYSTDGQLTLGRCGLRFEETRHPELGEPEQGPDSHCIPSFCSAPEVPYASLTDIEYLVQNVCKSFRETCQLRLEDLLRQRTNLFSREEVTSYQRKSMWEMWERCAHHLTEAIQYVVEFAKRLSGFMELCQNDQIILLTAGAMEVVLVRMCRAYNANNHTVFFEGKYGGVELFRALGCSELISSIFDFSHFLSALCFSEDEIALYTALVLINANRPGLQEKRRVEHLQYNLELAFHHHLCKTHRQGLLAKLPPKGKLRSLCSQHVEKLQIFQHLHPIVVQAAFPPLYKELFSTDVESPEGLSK
#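 Stable Schneider cell line, Gal4 DNA-binding domain fused to ROR gamma, UAS-luciferase. Cmpd 1 hr RT → CuSO4 700 uM final → 20 hr RT → luciferase reagent 10 min → luminescence.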
# TSHR antag – human thyrotropin receptor antagonism; P16473; TSHR-expressing cells, TSH-stimulated cAMP HTRF, 2 h; hits give low values; activity change, negative = inhibition, % at 11.5 µM; hit rate 0.2% among 330,000; AID 504810;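 active = activity change below a set negative limit, meaning inhibition stronger than a set level, cut at about -70% in these data; inconclusive = activity change between two set negative limits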
#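 TSHR-expressing cells, 200/well, pre-treated with compound, then stimulated with EC80 TSH (4nM final) for 2 hours at 37 deg C. cAMP measured by competitive HTRF: anti-cAMP cryptate antibody in lysis buffer plus cAMP-d2, read after 30 minutes at room temperature.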
# Active calls of the source: *; ? = inconclusive; · = not tested or not shown; [ ] = dose if it differs, or a comment. Unless noted, calls come from the whole dose curve; as a rule, active = well fitted curve in the direction sought with a large enough effect; inconclusive = small, poorly fitted or top-dose-only effect, or another doubt; inactive = no such curve, though single readings can be large; an effect the other way counts as inactive or inconclusive. Unless noted, % is set by controls: 0 for no effect and ±100 for the full control effect.
SMILES,B2AR arrestin,ELG1 repair inh,Gal4-VP16 FLuc,RORg inh,TSHR antag
Cn1c(N/N=C/c2c[nH]c3ccccc23)nc2ccccc21,0.2%,?,3.98µM*,1µM*,14.2
O=C1[C@H]2CCC=C[C@H]2[C@H](c2ccccc2Br)N1Cc1ccccc1,0.1%,-7.6%,-2.5%,18.3%,4.8
COc1ccccc1CNCC(=O)Nc1cc(S(=O)(=O)N2CCCCCC2)ccc1Cl,0.0%,23.1µM*,10.7%,?,5.5
O=C1[C@@H]2[C@H]3[C@H](O)[C@H](O)C/C(=N/OC[C@@H](O)COCc4ccco4)[C@H]3CC[C@H]2C(=O)N1c1ccc(F)cc1F,·,·,-13.2%[10 µM],-3.5%[10 µM],·
Cc1cc(CSC(=N)N)c(CSC(=N)N)cc1C,-0.3%,-0.7%,0.0%,-6.3%,0.7
COc1cc2oc(=O)cc(-c3ccc(-c4sccc4C=O)cc3)c2c(OC)c1OC,·,·,1.2%,8.8%,·
Cc1cc(/C=N/NC(=O)c2c(Br)cnn2C)c(C)n1-c1cccc(Br)c1,-0.1%,?,7.08µM*,6.31µM*,4.5
O=C(Nc1ccc(F)c(Cl)c1)C1CCN(c2ncnc3c2nc2n3CCCCC2)CC1,-0.9%,7.3µM*,-14.0%,40.6%,-8.4
Cc1ccc2nsnc2c1NS(=O)(=O)c1c(C)ccc2nsnc12,-0.8%,-10.9%,7.3%,-29.7%,-1.1
O=C(N/N=C/c1ccc[nH]1)c1ccccc1O,-0.9%,?,5.62µM*,1.26µM*,-5.3
COn1c(=S)[nH]c2ccccc2c1=O,-0.9%,1.0%,2.0%,?,-3.5
CCc1cccc(CC)c1N(COC)C(=O)Cn1nnc2ccccc21,-0.1%,-13.1%,-1.0%,-10.8%[10 µM],-6.9
O=C(c1ccccc1)c1ccccn1,-0.5%,-7.5%,-3.4%,-14.0%,17.5
O=C(CSc1nnc(-c2cnccn2)n1Cc1ccco1)c1ccccc1,-0.9%,7.8%,6.4%,28.7%,-16.7
FC(F)(F)c1ccccc1NC(=S)NN=C1CCCCCC1,5.7%,-8.0%,?,4.47µM*,-2.3
CCN(CC)CCNC(=O)Cn1cnc2sc(C)c(S(=O)(=O)N3CCN(c4ccccc4OC)CC3)c2c1=O,-0.2%,-10.8%,-12.0%,-18.0%,-9.2
Cc1ccc(-n2c(=S)[nH]c3c(oc4ccccc43)c2=O)cc1,1.0%,?,-5.2%,89.7%,35.0
Cc1ccc(S(=O)(=O)N2CCOCC2)cc1NC(=O)CNCc1ccccc1Cl,-3.4%,?,·,·,1.5
CC(=O)N=c1c(C#N)cc2c(=O)n3cccc(C)c3nc2n1CCCOC(C)C,0.1%,7.3µM*,?,-42.9%,7.1
CCOc1ccccc1NC(=O)/C(C#N)=C/c1c(C)nn(-c2ccccc2)c1Cl,0.0%,-18.8%,-21.4%,20.0%,-7.5
S=C1NC[C@H](CC2CCCCC2)N1CC1CCCCC1,-0.3%,?,5.01µM*,0.891µM*,-3.8
O=C(N/N=C/c1ccc[nH]1)c1ccc(O)cc1,-0.9%,?,?,8.91µM*,0.0
CCOC(=O)c1[nH]c2ccc(F)cc2c1NC(=O)C(C)N1CCc2cc(OC)c(OC)cc2C1 (stereo not given),-0.9%,4.11µM*,-2.5%,8.2%,1.9
Cc1nc(-c2cccc(NC(=O)c3ccc(-n4nccc4C)cc3)c2)cs1,0.4%,?,·,·,-72.1*
CCOC(=O)c1c(OCCO)nn(-c2ccccc2)c1N,0.0%,6.9%,6.8%,2.3%,-0.9
SMILES,B2AR arrestin,ELG1 repair inh,Gal4-VP16 FLuc,RORg inh,TSHR antag
COc1ccc(COC(=O)N/N=C2/C[C@@H](O)[C@@H](O)[C@@H]3[C@@H]4C(=O)N(Cc5ccccc5)C(=O)[C@H]4CC[C@@H]23)cc1,·,·,5.7%[10 µM],26.1%[10 µM],·
CC(C)C[C@H](NC(=O)c1nc[nH]c1C(=O)NCCCCCNC(=O)OC(C)(C)C)C(=O)OCc1ccccc1,0.2%,0.3%,6.31µM*,12.6µM*,-11.3
CCCn1nnc(NC(=S)NC(=O)/C=C/c2ccc(Cl)cc2)n1,-0.7%,-1.2%,-20.5%,5.01µM*,6.5
O=C(NC(=S)N1CCOCC1)c1ccccc1Cl,-0.5%,13.0%,?,2.82µM*,22.4
O=C(/C=C/c1ccc([N+](=O)[O-])cc1)Nc1ncc([N+](=O)[O-])s1,-1.0%,?,7.08µM*,?,-34.0
N#Cc1ccc(CN2CC3(CCN(C(=O)c4cc(C(F)(F)F)cc(C(F)(F)F)c4)CC3)C2)cc1,·,·,?,11.1%,·
CCOc1ccc(-c2c(C(=O)N/N=C/c3sccc3C)nnn2-c2nonc2N)cc1,0.5%,0.0%,8.91µM*,3.16µM*,-1.0
C=C(C(=O)OC)C(NC(=O)OC)c1ccccc1 (stereo not given),·,·,-4.6%,-20.8%,·
Clc1cccc(-c2nc3nc4ccccc4nc3n2Cc2ccccc2)c1,-0.4%,?,-14.8%,-8.2%,18.1
O=S1(=O)N=C(N/N=C/C=C/c2ccccc2)c2ccccc21,-0.5%,11.0%,0.631µM*,0.398µM*,8.1
O=C(NCc1cccs1)c1ccc(Cl)c(S(=O)(=O)N2CCCC2)c1,0.1%,?,6.1%,12.1%,0.4
CC(C)C(NC(=O)c1ccccc1)C(=O)OCc1cc([N+](=O)[O-])cc2c1OCOC2 (stereo not given),-0.1%,-9.9%,-3.1%,?,4.3
CCOC(=O)c1oc2ccc3c(c2c1C)C(=O)CC1(CCN(C(=O)OCC)CC1)O3,-0.3%,20.6µM*,-1.6%,1.3%,-12.4
N#CC(C#N)=C1C=CC=CN1/C(=C\c1ccccc1Cl)C(=O)c1ccccc1,-0.6%,?,3.16µM*,6.31µM*,18.8
CC[Si](CC)(CC)O[C@H]([C@@H](C)COCOC)[C@@H](C)COCc1ccc(OC)cc1,·,·,-4.5%,16.6%,·
O=C(N/N=C\c1cn(-c2ccccc2)nc1-c1ccccc1)c1ccc2c(c1)OCO2,-0.5%,?,?,1.78µM*,-12.8
S=C(NCCc1ccccc1)N1CCN(C(c2ccccc2)c2ccccc2)CC1,-0.3%,-15.0%,?,10µM*,-2.7

# Screening results (PubChem)
